Laboratory results taken from the supplement of paper PMC11417369.
± gives the standard deviation of the averaged measurements. Whole data set: some 25,000 sequences, median “ln(normalized median fluorescence intensity)” near 7.9, cut for the highest 2% near 11. The sample holds the highest values, similar sequences and a random draw of the others, so the mix is not that of the screen.

What follows are sequences tested on PfAP2-I AP2 domain 3 (GST-tagged) (assay: gcPBM binding intensity (ln(normalized median fluorescence intensity)); higher = stronger DNA binding).
Procedure, shortened: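 Each value is the highest Masliner-normalised natural-log median intensity across replicate spots of either orientation of a probe. The probes were primer-extended double-stranded 36-bp intergenic genomic sequences on an Agilent 4 × 180k array, alongside negative controls, exposed for 1 h to GST-tagged P. falciparum DNA-binding domains expressed in E. coli. Bound protein was picked up with Alexa488 anti-GST antibody and scanned at 488 nm.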

Row | Sequence | gcPBM binding intensity (ln)
1 | AAATATTTATAAATTGCACACAAATAATAACATTAT [CACACA_site8737] | 8.47 ± 0.099
2 | TTATAATTTTAATGTGCACACAATTAAAATATTATA [CACACA_site5172] | 10.79 ± 0.085
3 | TGAAAATATATAACGCGTACAAAAAGGAAATACAAT [XGTACX_site3534] | 8.38 ± 0.64
4 | ACATTGCACCCGTGCACACATAGAAAAATAATTCTT [CACACA_site409] | 11.1
5 | TGTGTAATATTCTGTTGTACATAACTCATAAATAAA [XGTACX_site5308] | 7.95 ± 0.31
6 | TGTATGTATAATTGAGTGCACAGAAAAAAAAAAGAA | 11 ± 0.13
7 | TGAAGGATATATTCCGTGCACATATAAATATATACA | 11.035 ± 0.007
8 | TATGAAAAAATATATACACACATAATAAAGGTATAT [CACACA_site3737] | 7.73 ± 0.59
9 | TATACGTATTACAGAGTGCAATAAACAGTATATATT | 10.9 ± 0.66
10 | AAAAAATAGAATATAAAAATAAAGGAATTAAATTAA [XGTACX_negctrl_site420] | 7.33 ± 0.75
11 | ATTTCGTAATTTATATCACACACATATATATATAAT [CACACA_site9021] | 8.06 ± 0.53
12 | TGCATAAATTTATGCACACATAAAAAAAAAAAAAAA [CACACA_site2923] | 10 ± 0.64
13 | AAAATTTAATATAATGCACACATAAAAAAAAAAAAA [CACACA_site7923] | 11 ± 0.93
14 | TTTATTTTTAACAGTGCACACATAACTTAATTATAT [CACACA_site8681] | 10.69 ± 0.071
15 | TTTTGTTTCTATATAAGATGGAAATATAAACTTGTA [CACACA_negctrl_site82] | 7.64 ± 0.47
16 | AGTAATTATTTTAGAGTGCATAGTTTTTTAATAAAT | 9.54 ± 0.18
17 | TTTTCCATAAGAATTACACACAGAAAGGATAAGTAT [CACACA_site105] | 8.04 ± 0.73
18 | ATTTATAATGATTTTTTTAGTAATCTTGTTATTTTT [XGTACX_negctrl_site373] | 7.38 ± 0.54
19 | CCAGGAAAAATTTATTGTACATATATTTTTATGCTC [XGTACX_site7154] | 7.68 ± 0.53
20 | AATAATTTTTTAAACACACACACATATATATATATA [CACACA_site95] | 9.32 ± 0.28

Row | Sequence | gcPBM binding intensity (ln)
21 | ATAACAAAAATCCTTGTGCACTATTTTAATAGAGTC | 11.4 ± 0.12
22 | TTATGGTGCAACATTATGCACACCGTTAAATAACTA [CACACA_site3846] | 11.1 ± 0.52
23 | TTTTTTATTATATAATTGTATATAAAATTATAATTT [GTGCAC_negctrl_site733] | 7.67 ± 0.47
24 | AATACAATAAAATAGTGTACATATATATTATGTATA [XGTACX_site8258] | 7.63 ± 0.27
25 | CATGCCTTTAAAAAGGTGCAAACATTTTCACAAACA | 10.4 ± 0.35
26 | TATGTATATATTTGTGCACACCAAAGTTTGATTTTA [CACACA_site1861] | 10.71 ± 0.014
27 | AATATTATAAATGATACACACTTAAAATACACGCAC [CACACA_site7305] | 8.71 ± 0.22
28 | AAAGAAATTATTTGTTGTACATATGTTATTTTTTTT [XGTACX_site7570] | 7.75 ± 0.25
29 | CATATGATATGTTATACACACACGTATATATGAATT [CACACA_site3446] | 8.03 ± 0.21
30 | AATAACAAAATATTAACACACATAACATATTATAAA [CACACA_site2803] | 7.55 ± 0.47
31 | TAAAAAAAAAAGTATACACACTTCTTAATGTCAACA [CACACA_site4818] | 7.36 ± 0.46
32 | ATAAATTCATACATTTGTACACAAAAAAAAAAAAAA [XGTACX_site2435] | 8.12 ± 0.57
33 | AGAATAATAAAATGGGTGCAATAGTTTTTTTTTTTT [GTGCAC_site9823] | 11.2 ± 0.44
34 | GAAATGTATAAATCCATACACACATAAATTTTAATA [CACACA_site2364] | 7.58 ± 0.4
35 | GATATAGATATTAATTGTACATATTATTTATTGTTA [XGTACX_site846] | 7.62 ± 0.36
36 | ATATATATAACAAAAGTGCATTAAGGGGATGCTATA | 11.5 ± 0.26
37 | ACATATTTTTAATACACACTCAAAAAAGTACTTAAC [CACACA_site3014] | 8.2 ± 0.28
38 | TATATATATTTATGCACACAAAATATATTATAGAAT [CACACA_site3740] | 9.99 ± 0.4
39 | TTCCTGTTAATTACAACACACAATTCTTATTTTATG [CACACA_site6507] | 7.98 ± 0.52
40 | ATTATGCACCAACACACACACACACTCCTAAAAAAT [CACACA_site8822] | 11.4 ± 0.95

Row | Sequence | gcPBM binding intensity (ln)
41 | AAAGAAAACGGACTTTGTACTTAAATATAATATAAA [XGTACX_site8585] | 7.69 ± 0.34
42 | TTTATTTTAACTTGTTCACACATTTGAATAAATAAA [CACACA_site5064] | 7.71 ± 0.33
43 | TTTTTTTTTTTTAATGCACACAATATATAATATGTA [CACACA_site3694] | 11.2 ± 0.4
44 | AAAATATAATATAATGCACACATAAAAAAAAAATCA [CACACA_site7922] | 10.8 ± 0.64
45 | TATAATGTATGTAGTGCACACCTCTATAATATATTA [CACACA_site8560] | 10.9 ± 0.64
46 | TTTTTAATCAGAAATATTTATTAAAGAATTTTATAG [GTGCAC_negctrl_site725] | 7.32 ± 0.34
47 | TTTTCTTTTTTTTTTGTGCACATAATATATAATTAT | 10.8 ± 0.14
48 | TAAATATAAAAATGCACACACACAAAAAAAAAAAAA [CACACA_site895] | 8.88 ± 0.085
49 | CATAATTTAAAAAAGGTGCAAAATGGATAATATATA [GTGCAC_site9657] | 11.1 ± 0.57
50 | CATCAAGTGAATTGTTGTACTTTACATTGTTTTTAT [XGTACX_site7261] | 7.89 ± 0.69
51 | CCCTTTTATTAAAATTCACACACATAAATTTTTATA [CACACA_site8611] | 8.06 ± 0.41
52 | AGGAAATTTTTTTTTTTTTTTTTTTTTTTTTTTTAC [TGCATGCA_negctrl_site170] | 7.5 ± 0.56
53 | AATAAAAAAAAATGCACACATATATATATATATATA [CACACA_site2421] | 9.67 ± 0.52
54 | AAAAAAAAAATATATTGTACAATATTGTAGCTATAT [XGTACX_site7180] | 7.67 ± 0.49
55 | ATATAATTAAAAACATGTACATATATATATATATAT [XGTACX_site2882] | 9.27 ± 0.2
56 | TTATTCATATTATCATGTACTTATATATATTGTCAT [XGTACX_site2231] | 7.72 ± 0.55
57 | TTTTTTTTTTCTTTTTGTACATATTCATAACAAGTA [XGTACX_site2784] | 8.12 ± 0.5
58 | AGTTTCTATTTAGTGTGTACTTAAGAAAAATATCTC [XGTACX_site82] | 7.88 ± 0.4
59 | ATATATATATATGTAGTGCATTTTATATATAATATT | 9.875 ± 0.035
